The values that follow come from ChEMBL document CHEMBL3988442, “University of Dundee, Small-Polar-MMV Screening Library” (2021).

For some of these results: Results with a measured potency or affinity are listed apart.

What all share (design): scale not given: direction of the effect not stated beside the values
Assay [1] deals with Protein translocase subunit SecA (Escherichia coli (strain K12)) (UniProt P10408). In words: Assay to Identify E. coli SecA ATPase Inhibitors. The assay is classed as functional. The following applies: 30 µM.
Assay [2] addresses T1, Ubiquitin-activating enzyme e1, putative (Leishmania donovani (strain BPK282A1)) (UniProt E9BSI1).
T1 sequence (whole entry): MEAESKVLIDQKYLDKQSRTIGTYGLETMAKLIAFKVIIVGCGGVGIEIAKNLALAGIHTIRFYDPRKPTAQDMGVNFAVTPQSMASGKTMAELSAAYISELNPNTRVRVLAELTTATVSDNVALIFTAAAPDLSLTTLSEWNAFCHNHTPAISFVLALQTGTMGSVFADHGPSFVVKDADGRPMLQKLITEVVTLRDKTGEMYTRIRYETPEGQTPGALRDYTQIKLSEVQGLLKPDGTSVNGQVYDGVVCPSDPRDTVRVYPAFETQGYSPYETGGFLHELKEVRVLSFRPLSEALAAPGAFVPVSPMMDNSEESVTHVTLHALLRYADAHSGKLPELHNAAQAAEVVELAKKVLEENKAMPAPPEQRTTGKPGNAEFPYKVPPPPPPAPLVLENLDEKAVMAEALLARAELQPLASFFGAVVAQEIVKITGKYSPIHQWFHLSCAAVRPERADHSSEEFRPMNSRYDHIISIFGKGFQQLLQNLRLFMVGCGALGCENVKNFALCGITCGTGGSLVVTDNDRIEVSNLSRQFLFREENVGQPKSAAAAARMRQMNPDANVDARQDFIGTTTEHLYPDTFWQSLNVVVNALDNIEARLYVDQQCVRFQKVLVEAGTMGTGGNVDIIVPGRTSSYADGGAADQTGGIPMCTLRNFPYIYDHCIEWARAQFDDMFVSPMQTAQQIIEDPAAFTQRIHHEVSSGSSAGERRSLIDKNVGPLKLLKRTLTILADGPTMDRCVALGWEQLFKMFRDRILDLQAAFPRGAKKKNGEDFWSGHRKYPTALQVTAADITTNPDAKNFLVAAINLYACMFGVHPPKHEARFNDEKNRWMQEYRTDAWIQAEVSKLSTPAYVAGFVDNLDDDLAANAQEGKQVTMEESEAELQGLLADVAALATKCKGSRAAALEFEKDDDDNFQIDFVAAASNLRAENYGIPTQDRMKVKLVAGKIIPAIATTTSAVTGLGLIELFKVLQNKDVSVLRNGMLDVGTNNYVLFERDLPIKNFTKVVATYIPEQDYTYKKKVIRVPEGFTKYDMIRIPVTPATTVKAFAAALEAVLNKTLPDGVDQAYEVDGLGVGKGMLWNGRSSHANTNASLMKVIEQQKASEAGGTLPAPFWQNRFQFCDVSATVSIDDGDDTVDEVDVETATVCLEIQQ
Description: Leishmania donovani Ubiquitin Activating Enzyme (LdE1). The assay is classed as functional. The following applies: 30 µM.

For assay [3], the target named is T2, Aspartate--tRNA(Asp/Asn) ligase (Mycobacterium tuberculosis (strain ATCC 25618 / H37Rv)) (UniProt P9WFW3). Note: in the data most compounds retested in dose-response had high values.
T2 sequence (whole entry): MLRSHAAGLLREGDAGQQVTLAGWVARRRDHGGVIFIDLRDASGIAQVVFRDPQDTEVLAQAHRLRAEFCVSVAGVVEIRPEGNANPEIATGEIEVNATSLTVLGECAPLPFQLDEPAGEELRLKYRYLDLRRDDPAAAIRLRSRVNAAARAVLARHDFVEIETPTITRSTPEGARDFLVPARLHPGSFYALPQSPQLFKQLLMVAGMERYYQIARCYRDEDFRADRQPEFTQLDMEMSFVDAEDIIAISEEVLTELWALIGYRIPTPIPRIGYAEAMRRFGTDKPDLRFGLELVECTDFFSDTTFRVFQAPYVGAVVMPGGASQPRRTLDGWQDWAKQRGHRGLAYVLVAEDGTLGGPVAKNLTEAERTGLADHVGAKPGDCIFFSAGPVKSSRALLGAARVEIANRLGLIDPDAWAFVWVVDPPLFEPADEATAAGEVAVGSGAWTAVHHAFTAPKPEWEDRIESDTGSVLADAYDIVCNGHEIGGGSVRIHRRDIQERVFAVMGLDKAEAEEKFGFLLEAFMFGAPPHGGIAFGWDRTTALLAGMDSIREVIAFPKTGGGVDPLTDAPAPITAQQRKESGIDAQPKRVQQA
In words: Assay for Asp RNA synthetase-1 from Mycobacterium tuberculosis. The assay is classed as functional. The following applies: 30 µM.

The target of assay [4] is AMP-activated protein kinase, AMPK (Homo sapiens) (UniProt P54646+O43741+P54619+Q9UGJ0+Q9Y478+Q13131+Q9UGI9). In words: AMP-dependent Kinase enzyme assay. An in vitro enzyme assay that detects ADP turnover that is directly proportional to AMPK activity. This uses naive AMPK that is activated during the assay with MK-8722. In kind it is functional. The note with it: 30 µM.

For assay [5], the target named is Sialic acid-binding Ig-like lectin 9 (Homo sapiens) (UniProt Q9Y336). Description: Hs-Siglec9 ALPHAscreen SOP 20170721. The following applies: 10 µM. On the technique in general: Bead proximity is the source of the signal in Alpha formats.
Assay [6] relates to Trypanosoma cruzi. Description: Trypanosoma cruzi phosphomannomutase and mannose-1-phosphate guanylyltransferase assay. The assay is classed as functional. The note with it: 10 µM.
For assay [7], the target named is T3, Arginase-2, mitochondrial (Homo sapiens) (UniProt P78540).
T3 sequence (whole entry): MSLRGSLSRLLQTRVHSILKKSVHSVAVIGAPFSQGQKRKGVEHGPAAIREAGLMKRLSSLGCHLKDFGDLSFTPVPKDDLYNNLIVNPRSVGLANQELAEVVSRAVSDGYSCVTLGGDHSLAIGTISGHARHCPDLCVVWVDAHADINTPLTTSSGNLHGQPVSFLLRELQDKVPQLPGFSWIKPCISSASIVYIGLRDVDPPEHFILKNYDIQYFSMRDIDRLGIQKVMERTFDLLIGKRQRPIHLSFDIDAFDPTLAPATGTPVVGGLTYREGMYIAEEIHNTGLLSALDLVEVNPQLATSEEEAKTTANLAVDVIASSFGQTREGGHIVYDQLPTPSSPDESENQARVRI
In words: in vitro enzyme assay to detect the production of urea directly proportional to the activity of Arginase II. Note: in the data most compounds retested in dose-response had high values. The assay is classed as functional. The note with it: 33.3 µM.

Assay [8] deals with T4, Proteasome subunit beta (Trypanosoma cruzi) (UniProt O96673).
T4 sequence (whole entry): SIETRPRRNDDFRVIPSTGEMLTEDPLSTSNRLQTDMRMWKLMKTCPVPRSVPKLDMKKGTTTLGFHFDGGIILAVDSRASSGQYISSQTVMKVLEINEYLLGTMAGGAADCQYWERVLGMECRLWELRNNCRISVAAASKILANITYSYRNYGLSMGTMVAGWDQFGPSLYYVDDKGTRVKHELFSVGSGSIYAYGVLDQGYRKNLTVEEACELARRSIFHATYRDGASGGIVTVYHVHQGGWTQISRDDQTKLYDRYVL
Description: Trypanosoma cruzi proteasome chymotrypsin-like activity (TcProtChymo) assay. Note: in the data most compounds retested in dose-response had high values. The note with it: 9.37 µM. In kind it is functional.

The species entered for assay [9] is Homo sapiens. In words: To identify inhibition of the IFN signalling (Jak-Stat) pathway via expression of an eGFP reporter gene under the control of an IFN-stimulated response element (ISRE) containing MxA promoter. The note with it: 30 µM. In kind it is functional. A general note: In a reporter assay the amount or activity of a reporter protein is the signal.

Assay [10] deals with Shiga toxin 2 (Escherichia coli O157:H7) (UniProt P09385+P09386). Description: E. coli 0.157:H7 Shiga Toxin SOP - stx2 screening assay. The note with it: 30 µM. The assay is classed as functional.
In assay [11] the target is T5, Tyrosyl-tRNA synthetase, putative (Trypanosoma cruzi (strain CL Brener)) (UniProt Q4DSP6).
T5 sequence (whole entry): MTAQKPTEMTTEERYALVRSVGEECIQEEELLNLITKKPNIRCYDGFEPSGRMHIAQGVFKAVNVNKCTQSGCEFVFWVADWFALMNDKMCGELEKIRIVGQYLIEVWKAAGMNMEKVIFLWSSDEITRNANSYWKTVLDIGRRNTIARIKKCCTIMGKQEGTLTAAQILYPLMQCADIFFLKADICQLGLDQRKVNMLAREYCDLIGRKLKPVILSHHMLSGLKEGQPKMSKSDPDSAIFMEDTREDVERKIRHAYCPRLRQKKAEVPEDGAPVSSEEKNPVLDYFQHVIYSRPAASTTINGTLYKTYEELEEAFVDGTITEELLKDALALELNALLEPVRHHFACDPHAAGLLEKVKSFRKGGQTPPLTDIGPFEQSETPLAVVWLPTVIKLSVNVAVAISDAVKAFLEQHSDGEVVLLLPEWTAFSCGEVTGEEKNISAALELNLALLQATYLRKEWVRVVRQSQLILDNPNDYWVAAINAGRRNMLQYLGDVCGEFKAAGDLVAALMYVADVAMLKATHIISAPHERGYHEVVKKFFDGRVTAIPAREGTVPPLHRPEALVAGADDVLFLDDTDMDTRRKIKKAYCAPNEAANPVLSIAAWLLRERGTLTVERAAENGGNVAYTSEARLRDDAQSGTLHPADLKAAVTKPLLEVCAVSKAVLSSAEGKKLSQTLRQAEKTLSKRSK
In words: Trypanosoma cruzi tyrosyl tRNA synthetase (TcYRS) _High Tyrosine SOP. Note: in the data most compounds retested in dose-response had high values. In kind it is functional. The following applies: 30 µM.

The target in assay [12] is T5, Tyrosyl-tRNA synthetase, putative (Trypanosoma cruzi (strain CL Brener)). Description: Trypanosoma cruzi tyrosyl tRNA synthetase (TcYRS) SOP. In kind it is functional. The note with it: 30 µM.
The target in assay [13] is Chromo domain-containing protein 1 (Saccharomyces cerevisiae (strain ATCC 204508 / S288c) (Baker's yeast)) (UniProt P32657). In words: ScCHD-1 Enzyme Inhibition Assay. Note: in the data most compounds retested in dose-response had high values. In kind it is functional. The following applies: 30 µM.
Chromo domain-containing protein 1 (Saccharomyces cerevisiae (strain ATCC 204508 / S288c) (Baker's yeast)), sequence (P32657 whole entry, the tested form may be a part): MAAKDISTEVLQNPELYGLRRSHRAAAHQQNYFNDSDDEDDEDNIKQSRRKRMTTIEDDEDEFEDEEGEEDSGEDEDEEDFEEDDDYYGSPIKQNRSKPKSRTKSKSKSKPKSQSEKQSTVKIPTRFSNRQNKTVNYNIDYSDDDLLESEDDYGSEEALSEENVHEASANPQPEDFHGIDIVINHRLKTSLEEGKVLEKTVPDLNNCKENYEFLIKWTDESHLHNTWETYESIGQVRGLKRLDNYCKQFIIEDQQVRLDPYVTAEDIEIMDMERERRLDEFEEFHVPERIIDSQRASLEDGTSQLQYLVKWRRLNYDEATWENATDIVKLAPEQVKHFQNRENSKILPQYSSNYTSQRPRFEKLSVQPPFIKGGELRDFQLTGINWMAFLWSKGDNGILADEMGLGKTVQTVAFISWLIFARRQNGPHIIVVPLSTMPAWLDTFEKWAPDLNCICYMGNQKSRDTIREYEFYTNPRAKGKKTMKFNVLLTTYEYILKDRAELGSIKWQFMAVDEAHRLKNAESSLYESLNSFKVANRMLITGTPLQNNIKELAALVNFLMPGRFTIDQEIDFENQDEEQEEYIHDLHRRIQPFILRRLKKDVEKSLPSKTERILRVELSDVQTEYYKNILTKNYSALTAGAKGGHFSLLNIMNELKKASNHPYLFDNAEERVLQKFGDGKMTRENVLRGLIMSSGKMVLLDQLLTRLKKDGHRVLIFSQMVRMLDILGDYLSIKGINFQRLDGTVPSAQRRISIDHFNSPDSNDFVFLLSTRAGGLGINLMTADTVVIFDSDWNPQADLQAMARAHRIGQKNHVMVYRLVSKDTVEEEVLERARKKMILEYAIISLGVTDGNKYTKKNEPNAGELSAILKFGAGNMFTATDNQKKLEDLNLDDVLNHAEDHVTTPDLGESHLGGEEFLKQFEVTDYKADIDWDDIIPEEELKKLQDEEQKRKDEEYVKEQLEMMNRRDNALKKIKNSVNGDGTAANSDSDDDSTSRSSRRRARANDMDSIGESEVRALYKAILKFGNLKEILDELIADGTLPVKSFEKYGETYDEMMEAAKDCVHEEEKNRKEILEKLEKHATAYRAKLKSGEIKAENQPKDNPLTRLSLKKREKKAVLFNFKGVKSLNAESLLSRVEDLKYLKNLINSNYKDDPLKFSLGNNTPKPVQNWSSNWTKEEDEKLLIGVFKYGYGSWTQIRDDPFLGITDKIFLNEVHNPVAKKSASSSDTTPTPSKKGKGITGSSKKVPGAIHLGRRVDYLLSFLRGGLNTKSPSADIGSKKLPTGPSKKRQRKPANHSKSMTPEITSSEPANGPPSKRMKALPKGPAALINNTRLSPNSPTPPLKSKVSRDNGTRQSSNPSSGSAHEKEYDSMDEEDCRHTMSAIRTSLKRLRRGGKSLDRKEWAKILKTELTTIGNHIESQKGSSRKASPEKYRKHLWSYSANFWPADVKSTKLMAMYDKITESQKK

Sialic acid-binding Ig-like lectin 9 (Homo sapiens), sequence (Q9Y336 whole entry): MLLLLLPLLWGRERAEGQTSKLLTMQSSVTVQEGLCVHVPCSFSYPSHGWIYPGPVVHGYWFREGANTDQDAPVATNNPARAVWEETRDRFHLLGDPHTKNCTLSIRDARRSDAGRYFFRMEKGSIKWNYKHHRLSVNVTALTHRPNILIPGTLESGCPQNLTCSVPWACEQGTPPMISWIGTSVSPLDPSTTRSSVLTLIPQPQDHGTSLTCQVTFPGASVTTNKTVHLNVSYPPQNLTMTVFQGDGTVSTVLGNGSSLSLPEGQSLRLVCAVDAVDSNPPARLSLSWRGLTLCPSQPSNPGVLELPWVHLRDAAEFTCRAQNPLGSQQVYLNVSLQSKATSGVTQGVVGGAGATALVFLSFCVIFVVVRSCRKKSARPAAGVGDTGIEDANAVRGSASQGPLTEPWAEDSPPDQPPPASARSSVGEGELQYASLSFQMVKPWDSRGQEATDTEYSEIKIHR
Protein translocase subunit SecA (Escherichia coli (strain K12)), sequence (P10408 whole entry): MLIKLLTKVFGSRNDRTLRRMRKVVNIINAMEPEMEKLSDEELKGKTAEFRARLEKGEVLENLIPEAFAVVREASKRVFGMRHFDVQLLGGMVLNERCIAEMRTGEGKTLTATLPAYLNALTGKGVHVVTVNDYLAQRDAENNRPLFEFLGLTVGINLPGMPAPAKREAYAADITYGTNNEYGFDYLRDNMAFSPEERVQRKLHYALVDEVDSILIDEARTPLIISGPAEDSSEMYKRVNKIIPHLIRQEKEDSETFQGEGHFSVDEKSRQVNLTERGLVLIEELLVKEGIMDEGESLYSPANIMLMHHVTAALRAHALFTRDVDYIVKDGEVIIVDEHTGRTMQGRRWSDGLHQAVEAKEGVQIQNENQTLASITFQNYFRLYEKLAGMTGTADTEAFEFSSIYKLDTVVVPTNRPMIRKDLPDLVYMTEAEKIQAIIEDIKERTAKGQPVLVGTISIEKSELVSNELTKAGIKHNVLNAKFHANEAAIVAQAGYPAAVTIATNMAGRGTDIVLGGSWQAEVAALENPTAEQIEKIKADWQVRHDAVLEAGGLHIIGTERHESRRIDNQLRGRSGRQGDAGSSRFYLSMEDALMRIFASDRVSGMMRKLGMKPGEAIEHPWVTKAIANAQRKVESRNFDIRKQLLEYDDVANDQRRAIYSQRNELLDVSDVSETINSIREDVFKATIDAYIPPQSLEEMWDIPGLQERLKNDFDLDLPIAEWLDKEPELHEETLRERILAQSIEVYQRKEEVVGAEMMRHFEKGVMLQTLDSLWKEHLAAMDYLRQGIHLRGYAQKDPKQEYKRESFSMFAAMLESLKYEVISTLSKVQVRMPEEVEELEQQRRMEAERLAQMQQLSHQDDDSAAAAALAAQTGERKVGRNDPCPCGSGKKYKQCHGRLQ

As for `CCn1cc(CN2CCCN(C(=O)Cc3ccc(C)nc3)CC2)cn1`, the Percent Effect in assay [1] is -6.08%; in [2], 10.4%; in [3], -1.87%; in assay [4], 0.798%; in assay [5], 5.82%; in assay [6], 6.76%. Moreover, the Percent Effect is -3.58% in [7]; 5.09% in [8]; -17.1% in [9]; 1.69% in assay [10]; -1.91% in [11]; 9.41% in assay [12]. In addition, in assay [13], the Percent Effect is -14.6%.

In the case of `CN(C)c1ncc2c(n1)C1(CCN(CC3CC3)C1)COC2` (configuration not stated), the Percent Effect in assay [1] was 2.42%; in [2] it was 0%; in [3], 0.342%; in [4], 0.164%; in [5], 8.71%; in assay [6], -4.37%. Moreover, the Percent Effect in assay [7] was 0.798%; in [8], 13.1%; in assay [9] it was -7.22%; in assay [10], -16.3%; in assay [11], 7.29%; in assay [12] it was 11.1%. In addition, the Percent Effect in assay [13] is -5.42%.

Take `CCOCC(O)CN1CCN(C(=O)Cc2ccc(C)nc2)CC1` (configuration not stated): the Percent Effect is -0.896% in [1]; 18.4% in assay [2]; -0.811% in assay [3]; 1.93% in [4]; 7.02% in [5]; -3.38% in [6]. Further, the Percent Effect in assay [7] worked out at 3.83%; in [8], 15.9%; in assay [9], 10.3%; in assay [10], 27%; in assay [11], 11.3%; in assay [12], 17.1%. The Percent Effect in assay [13] was -5.52%.

Consider `CCN1CCC2(COCc3cnc(-c4cccnc4)nc32)C1` (configuration not stated), for which the Percent Effect in assay [1] is -4.12%; in assay [2], 10.8%; in [3], 3.74%; in assay [4], 3.75%; in [5] it was 1%; in [6] it was -2.44%. In addition, the Percent Effect in assay [7] was -4.78%; in [8], 19.9%; in [9], 5.19%; in assay [10] it was 8.79%; in [11], 3.24%; in assay [12], 10.3%. Moreover, the Percent Effect in assay [13] worked out at 2.57%.
